# Values joined by “and” are separate entries in the source; they are usually repeats but may differ in a detail not shown here. Identical values can stand only once. The panel holds about 83,000 compounds, 20% with a hit somewhere; the sample as a whole holds those more often.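 For each line, cells grew in 96-well plates with the test compound present at a single concentration for 48 hours.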 Unmarked numbers belong to inactive results. Active and inactive are the calls of the source. How the source made its calls: active means growth percent below 10; inactive means the rest.
# Tests used:
# Test in all cases: NCI-60 one-dose screen, 48 h (100 = growth as untreated, 0 = no growth, -100 = all killed)
# Details in all cases: 10 µM unless noted
# NCI-H23 lung = test system: NCI-H23 lung
# NCI-H226 lung = test system: NCI-H226 lung
# NCI-H322M lung = test system: NCI-H322M lung
# HOP-62 NSCLC = test system: HOP-62 NSCLC
# NCI-H460 lung = test system: NCI-H460 lung
# HOP-92 NSCLC = test system: HOP-92 NSCLC
# NCI-H522 lung = test system: NCI-H522 lung
# A549/ATCC NSCLC = test system: A549/ATCC NSCLC
# 786-0 renal = test system: 786-0 renal
# COLO 205 colon = test system: COLO 205 colon
# DU-145 prostate = test system: DU-145 prostate
# K-562 leukemia = test system: K-562 leukemia
# MALME-3M melanoma = test system: MALME-3M melanoma
# MDA-MB-231 breast = test system: MDA-MB-231 breast
# RXF 393 renal = test system: RXF 393 renal
# SF-268 CNS = test system: SF-268 CNS
# SF-295 CNS = test system: SF-295 CNS
# SF-539 CNS = test system: SF-539 CNS
# UACC-257 melanoma = test system: UACC-257 melanoma
# M14 melanoma = test system: M14 melanoma
Structure (SMILES),growth (NCI-H23 lung),growth (NCI-H226 lung),growth (NCI-H322M lung),growth (HOP-62 NSCLC),growth (NCI-H460 lung),growth (HOP-92 NSCLC),growth (NCI-H522 lung),growth (A549/ATCC NSCLC),growth (786-0 renal),growth (COLO 205 colon),growth (DU-145 prostate),growth (K-562 leukemia),growth (MALME-3M melanoma),growth (MDA-MB-231 breast),growth (RXF 393 renal),growth (SF-268 CNS),growth (SF-295 CNS),growth (SF-539 CNS),growth (UACC-257 melanoma),growth (M14 melanoma)
CCNC1=CC(=O)c2ncccc2C1=O,-49.7% (active),33.9%,13.9%,-42.5% (active),-78.3% (active),145%,-46.3% (active),-54.8% (active),83.6%,-62.5% (active),-92.9% (active),21.2%,-84.6% (active),51.2%,99%,58.3%,-71.1% (active),-59.3% (active),-13.5% (active),-87.4% (active)
CC1NC(C)c2ccc3ccccc3c2O1 (stereo not given),102%,102%,106%,108%,108%,101%,88.6%,106%,104%,121%,104%,104%,119%,110%,120%,101%,116%,102%,99.4%,92.5%
Cc1ccc(C(=O)c2ccc(C)cc2)cc1,95.9% and 98.3%,92.4% and 94.6%,97.2% and 94.3%,92.5% and 98.4%,101% and 105%,59.2% and 73.7%,89.3% and 93.6%,87.9% and 101%,90.7% and 99.6%,99.7%,102% and 103%,103% and 110%,108% and 93.2%,103% and 106%,88% and 95.8%,94.8% and 98%,94.4% and 103%,85.3% and 97.6%,92.6% and 114%,101%
O=c1[nH]c(=S)[nH]n1C(=S)n1[nH]c(=S)[nH]c1=O,110%,85%,96.8%,97.2%,103%,82.2%,84.6%,93.6%,106%,111%,110%,98.8%,102%,111%,95.6%,103%,97.8%,110%,108%,105%
O=C(O)c1ccc2c3ccc(C(=O)O)c4c(C(=O)O)ccc(c5ccc(C(=O)O)c1c25)c43,87.8%,92.2%,100%,92.4%,96.5%,112%,95.3%,92.1%,107%,104%,112%,113%,86.7%,88.2%,100%,105%,84.5%,94.2%,-14.6% (active),107%
COC(=O)c1nc(N)nc(C(=O)OC)c1C(=O)c1ccc(F)cc1,105%,110%,108%,113%,117%,101%,103%,114%,108%,117%,111%,109%,104%,103%,104%,103%,101%,103%,110%,108%
N#CC(=S)Nc1ccc(Cl)c(Cl)c1,3.93% (active),9.29% (active),-3.76% (active),24.3%,9.12% (active),-15.6% (active),-14% (active),15.6%,14.2%,-22% (active),18.6%,16.1%,-13.4% (active),-4.8% (active),13%,11%,-0.242% (active),8.61% (active),-6.42% (active),26.1%
COc1ccc(-n2[nH]c3c(cnc4ccccc43)c2=O)cc1,73.1% and 95.9%,103% and 95.3%,93.2% and 101%,100% and 94.5%,103% and 108%,99.8% and 102%,89.2%,92.4% and 102%,77.7% and 91.3%,137% and 119%,95.8% and 101%,112% and 90.7%,63.7% and 105%,119%,110% and 98.3%,103% and 106%,86.9% and 92.7%,87.8% and 93.4%,109%,92.3% and 104%
CCOC(=O)c1csc(N)n1,105% and 102%,102% and 105%,87.1% and 101%,103% and 96.9%,105%,96% and 95.7%,88.7%,81.5% and 93.8%,101% and 100%,129% and 108%,105% and 104%,101% and 102%,112% and 108%,107% and 98.7%,100%,108% and 96.7%,99.8% and 92.5%,94.8% and 101%,87.3%,118% and 98.3%
CC1CC(O)CC(C)(C)C1.CC1CC(O)CC(C)(C)C1.CC1CC(O)CC(C)(C)C1.CC1CC(O)CC(C)(C)C1.[Ti] (stereo not given),104%,97.2%,105%,103%,109%,99.2%,112%,92.6%,107%,108%,121%,98.2%,103%,96.2%,112%,115%,102%,107%,113%,96%
COC1C(OC(N)=O)C(O)C(Oc2ccc3c(O)c(NC(=O)c4ccc(O)c(CC=C(C)C)c4)c(=O)oc3c2C)OC1(C)C (stereo not given),104% and 93.7%,104% and 90.5%,105% and 102%,101% and 98.5%,116% and 94.9%,78.6%,44.3% and 131%,105% and 103%,94.2% and 101%,108% and 104%,106% and 105%,79.4% and 116%,121% and 101%,108% and 88.2%,104% and 98.2%,104% and 97.1%,92.7% and 94.9%,98% and 97.1%,104% and 101%,102% and 99.2%
O=C(NC(=O)c1ccc(F)c(Cl)c1)NC1CC1,104% and 98.8%,99.6% and 90.7%,113% and 110%,107% and 101%,100% and 102%,99.8%,75.7% and 85.1%,81.8% and 99.2%,98.7% and 94.1%,113% and 108%,106% and 98.7%,78.4% and 95.9%,107% and 98.9%,117%,113%,103%,104% and 99.5%,110% and 98.4%,97.3% and 103%,94.7% and 109%
CCC(=O)Oc1ccc(OCc2ccccc2)cc1,85.5% and 83.8%,104% and 103%,120% and 92.3%,107% and 94.8%,99.4% and 93.7%,89.1%,88.3% and 77%,99.7% and 102%,81.5% and 79.6%,124% and 113%,96.9% and 88.9%,86% and 88.4%,107% and 86.6%,60.1% and 68.4%,94% and 100%,75% and 85.5%,95.4% and 75.9%,56.2% and 65.3%,130% and 108%,101% and 77.3%

# — PubChem BioAssay (NCI)
